Reference: article PMC12136788
Whole data set: some 24,000 sequences, median “enrichment r” near 0.99, cut for the highest 2% near 3.7. These entries were drawn from the full list.

T1: UNK ZnF1-3 (human, UniProt Q9C0B0 31-174)
T1 sequence: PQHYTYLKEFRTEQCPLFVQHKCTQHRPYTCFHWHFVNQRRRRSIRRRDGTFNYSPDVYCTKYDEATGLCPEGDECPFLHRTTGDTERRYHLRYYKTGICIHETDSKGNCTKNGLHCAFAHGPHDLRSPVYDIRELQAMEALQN

B1: chr3:132387698:132387699:+_ENSG00000081307_ENST00000264991|hu_hu|FALSE|FALSE (ssRNA)
RNA: GGGAGUUCUACAGUCCGACGAUCUUGAACUUUACUUAAUCCUGCUUGAUGAGGUUGGAAGAAAAGUCUAUUCAUAUUGGCUAGUUCCACCUUGUCAUAAUCAAAGAGUAGCAACUUACCAAUGCCACAUCUUGUCAGCAUUUCCAACAGAGGAUUGAGCAUCA
B2: chr6:40197388:40197389:+_ENSMUSG00000057716_ENSMUST00000061740|mus_mus|mus_mus_mus_hu_False|18_58 (ssRNA)
RNA: GGGAGUUCUACAGUCCGACGAUCGAGACACUGGGGUGGAUUUAUUCCACCUCUGUUUGGGUGCUAGCCACUAAGACAGCUAUUUUGGGAUUCAUGGCCUUGAAUAUCAAGAGGGAAGGGACGAGAAUGGAAAGAGUCAAGAGUCAACAGAGGAUUGAGCAUCA
B3: chr11:98549071:98549072:+_ENSMUSG00000017221_ENSMUST00000017365|mus_hu|FALSE|FALSE (ssRNA)
RNA: GGGAGUUCUACAGUCCGACGAUCAUCCAGCUUGUCCAGGAACUCAUAGACCCGGGCGUGAUAAUAGUAACACUUUGCGGCUACAAGGUCUAGGGCCCGGCGGUUCUGAGUACUGAUCUUCUGCAUCAGAUCAUCAGAGAUCUUCAACAGAGGAUUGAGCAUCA
B4: chr15:103023242:103023243:-_ENSMUSG00000009575_ENSMUST00000118152|mus_mus|motif|central (ssRNA)
RNA: GGGAGUUCUACAGUCCGACGAUCAACUAGCAGCAUUGAUGAGGGGUUAAGGGAUUGGGGACAGAAACUCACCAAGGUCACGGAGUACUUCCAAACUUGGAAGUAGCUCAGUGAGGGCUAAAAAAACUUCGACUGAAGGUAUCCCAACAGAGGAUUGAGCAUCA
B5: chr7:99968543:99968544:+_ENSMUSG00000030643_ENSMUST00000032879|mus_mus|FALSE|FALSE (ssRNA)
RNA: GGGAGUUCUACAGUCCGACGAUCAAAGACCCUGAGUGAAUCUUCGGACUAGGCACGUCUUUCCCACUCCAGCGUUGCCAAUUAAAACAAUUUUGAACAGGAAAUCAUAAUCUUCCAUACUCAUUUACACAGCUGGUUUGGGAUCAACAGAGGAUUGAGCAUCA
B6: chr4:56883625:56883626:-_ENSMUSG00000055296_ENSMUST00000068792|mus_mus|FALSE|FALSE (ssRNA)
RNA: GGGAGUUCUACAGUCCGACGAUCUAUAGGCGUGCGCCACCACGCCCGGGUUUAAAAUGUGUAGACCAGGCUGGCCUCGAACUCGCGAUCCUCCUGCUUCUGCCUCCUUCAGCAAAUCCUACUGGCGUGCGCCACCACAACCAGCAACAGAGGAUUGAGCAUCA
B7: 24016654_24036560_782_3pUTR_ENSMUSG00000024277_ENSMUST00000025127|mouse|control|control (ssRNA)
RNA: GGGAGUUCUACAGUCCGACGAUCCGUUUCUAAAUCUUUGUCAGAUCUGGAUGCAGAGCCACUGGAUGAAGCCCUUUUGGCAGACGAGGGGCGAGAAGGUGUGGAUCCUGGCUUAGAUGCAGGACUUGACUUAGCCGCGCCUGCCAACAGAGGAUUGAGCAUCA
B8: chr11:77340908:77340909:-_ENSG00000074201_ENST00000525064|hu_mus|FALSE|FALSE (ssRNA)
RNA: GGGAGUUCUACAGUCCGACGAUCGUUUGGAUCCCUGGACACCGCAUGUAAACUAAUGGUGGGGUAUUCCAGUGAGAAUCCUAAUCCCGAACCAUCUAACCAGGACAGGCGGCUCUCCGCGAUGUAAAGCGUGCCGGUGCCGAGCAACAGAGGAUUGAGCAUCA
B9: chr11:115359427:115359428:-_ENSMUSG00000020737_ENSMUST00000021083|mus_hu|motif|central (ssRNA)
RNA: GGGAGUUCUACAGUCCGACGAUCUGCAGUUCACAAGCAUGGAGGAAACAGACAGAACGACAGCGUUCAGGACAGUCAGAGCGGACCCAAGACGAGGCUGGACUUGCCGCCAGGGGGAUUUCUUCUGGAUGGCACUGGGGCCGGCAACAGAGGAUUGAGCAUCA
B10: chr11:63961690:63961691:+_ENSG00000168439_ENST00000305218|hu_mus|FALSE|FALSE (ssRNA)
RNA: GGGAGUUCUACAGUCCGACGAUCUUCAUGUUUUAAACCUUCUUCAUAGGUUCGUUUGGCUUCCUCAAACCGGUUUAGGAAUUCAAGGGCUGCUGCUUUUCUUGAAUAACCCUUGCCCCAGUCAGGCUUCAGGUCAACAGUCUUCAACAGAGGAUUGAGCAUCA
B11: chr13:42873775:42873776:+_ENSG00000023516_ENST00000025301|hu_hu|FALSE|FALSE (ssRNA)
RNA: GGGAGUUCUACAGUCCGACGAUCAGAAGACGAAAAAAAUGUUUUCUGUAAAUCACUAUCUUUAUCUGAAGCAUUAGAUGACCUAUAGAAACUCCUUUGGGUCCAAGGCUCUGAAAUUGAUGUUGUGACUGAAGUUUUCACAGACAACAGAGGAUUGAGCAUCA
B12: chr9:100389865:100389866:-_ENSG00000136925_ENST00000341170|hu_mus|FALSE|FALSE (ssRNA)
RNA: GGGAGUUCUACAGUCCGACGAUCUAUCAGUGGGACAGGUUCCUUGCAGACAAGUAUCUUCCGCAAACCCUAGGCCUUUCCUGGGUCUCCCUUCACCAACUUGGCGCUGCUCCCCGCCCUCGAGCCCACGCCCCCCGGCGCGCGCAACAGAGGAUUGAGCAUCA
B13: chr9:74904954:74904955:+_ENSMUSG00000007656_ENSMUST00000169492|mus_mus|FALSE|FALSE (ssRNA)
RNA: GGGAGUUCUACAGUCCGACGAUCUCAAAAGGAAGAUACAGAAGAAAUCAAUACAACAGAGGUCCUGUUAAAUAAGAGUAACAUACAAAGCUGUAAUCAUGAGAAAGUAAAGAAAGCCAGAGCAUUAAAGCUGUAAAACUUGCUCAACAGAGGAUUGAGCAUCA
B14: chr14:73742652:73742653:-_ENSG00000133961_ENST00000557597|hu_hu|FALSE|FALSE (ssRNA)
RNA: GGGAGUUCUACAGUCCGACGAUCCCCCUUUACCUUUGGCAAGAUUACUUACAACUCAUACAACUUCUUAAUAUCUGAGAACUAUUUAAAAUAUUCUAAAUGCAUAAAAAUAAAGAUUUUGGCUUUUGAUAUAUAUAAUAUUUACAACAGAGGAUUGAGCAUCA
B15: chr11:18422405:18422406:+_ENSG00000134333_ENST00000379412|hu_hu|motif|central (ssRNA)
RNA: GGGAGUUCUACAGUCCGACGAUCCAGCUUGGAGUUUGCAGUUACAUUAUAGUCUUUGCCAGAGACAAUCUUUGGUGUUCGGAGGAAAAGGCUGCCAUGUUGGAGAUCCAUCAUCUCUCCCUUCAAUUUGUCUUCGAUGACAUCCAACAGAGGAUUGAGCAUCA
B16: chr14:89338683:89338684:+_ENSG00000165533_ENST00000346301|hu_hu|hu_hu_hu_mus_False|58_108 (ssRNA)
RNA: GGGAGUUCUACAGUCCGACGAUCGUGGUUGUUGUUGACCAGGGCCAGCCUGAAGCAUUGGUGGGCCAAGUUUGUAUCUCCUAUUCCCACAGCUAUGUGCCCCAGGUUGUACCAGACAUCAGCUGCCUCUUCUUCAUUUUCAGCCAACAGAGGAUUGAGCAUCA
B17: chr2:198351390:198351391:-_ENSG00000144381_ENST00000345042|hu_hu|hu_hu_hu_mus_False|78_78 (ssRNA)
RNA: GGGAGUUCUACAGUCCGACGAUCUCAUUCCCACCCUCCACAGAAAGGCUGCUUCUGUUCUCAUCUGUGGUGACACAGCGCUACAGUCCUGAUGCUCACAGAACAGUAGAGAUGCCUCAGUGAUUUAAGUUGAAAGCAGGACACCAACAGAGGAUUGAGCAUCA
B18: chr4:34758383:34758384:-_ENSMUSG00000039967_ENSMUST00000047950|mus_mus|FALSE|FALSE (ssRNA)
RNA: GGGAGUUCUACAGUCCGACGAUCUUCAUCAUCUGAACCAUCGUUGUCAUUAAACACUAUGAAAUCUGUUGAAUAAAGACUAUUCUUUUUUAUGGGUCGCUGUUCCUGUUUAGCCACAGUAUUAAUAUUAGUCUUUUGAUUUUCCAACAGAGGAUUGAGCAUCA
B19: chr17:13115065:13115066:+_ENSMUSG00000068039_ENSMUST00000151287|mus_mus|FALSE|FALSE (ssRNA)
RNA: GGGAGUUCUACAGUCCGACGAUCGAUACUUGCUCCAGAAGCUUUUGCAACAUGCUUCAGGUCUCGUUUUAAAACUCUCCUAACAGCCAUGGCACCAGCUUCCACAAAAUACUUGAGAUACAUAUCAUCAAUGCCACCAGUGGUCAACAGAGGAUUGAGCAUCA
B20: chr15:31385891:31385892:-_ENSMUSG00000039100_ENSMUST00000090227|mus_mus|motif|central (ssRNA)
RNA: GGGAGUUCUACAGUCCGACGAUCAUUCACUCCUAAACAGACACCCCUAGGCCUUAGUCACUCAUUUCCAUCUAAGGUUCGGUAGGAUUGUCAUGAUUACAAAAUGAGGCACUCAGACAGAUAGACAGGAAUGGAGACAUACAUCAACAGAGGAUUGAGCAUCA
B21: chr4:17845017:17845018:+_ENSG00000109805_ENST00000514176|hu_mus|hu_hu_hu_mus_False|1_58 (ssRNA)
RNA: GGGAGUUCUACAGUCCGACGAUCGCUCUCUUAACUUGUAUCUUCAUUAAGGAACUCUGCAAGGUUAAGUUUACUUUUUCUAGUGCUAGCUGUUUUGGCUCGUCUGGGUAAUCUCAUCUUCAUUUCUGAUGGUGGUUUGGAACUCAACAGAGGAUUGAGCAUCA
B22: chr6:146524949:146524950:-_ENSMUSG00000040250_ENSMUST00000032427|mus_hu|FALSE|FALSE (ssRNA)
RNA: GGGAGUUCUACAGUCCGACGAUCCUGCCUGCAAGAUUCUGCCAUAUAAGGGCAGUGAUCCACAACAAACACUGUUUUAUGAGAUUCAGAAAAAAUCUUCAUUUUGUUUUAACUUUCGUGCCUGGUCCUGCAGUGAAAACGAACCAACAGAGGAUUGAGCAUCA

Target: T1, UNK ZnF1-3
Assay: nsRBNS (natural sequence RNA bind-n-seq); RBNS binding buffer (assumed for nsRBNS): 25 mM Tris pH 7.5, 150 mM KCl, 3 mM MgCl2, 0.01% Triton X-100, 500 ug/ml BSA, 20 U/ml SUPERase-In, 4 C; UNK is unkempt and MSI1 is Musashi-1; names of the RNAs are library labels; protein concentration not given here; high values mean tight binding

Binder	binding signal
B1	0.799 enrichment R
B2	1.36 enrichment R
B3	0.693 enrichment R
B4	1.29 enrichment R
B5	1.1 enrichment R
B6	0.972 enrichment R
B7	0.536 enrichment R
B8	0.705 enrichment R
B9	1.45 enrichment R
B10	0.607 enrichment R
B11	0.809 enrichment R
B12	1.19 enrichment R
B13	2.34 enrichment R
B14	1.07 enrichment R
B15	0.638 enrichment R
B16	0.492 enrichment R
B17	1.4 enrichment R
B18	0.418 enrichment R
B19	0.985 enrichment R
B20	1.25 enrichment R
B21	0.331 enrichment R
B22	1.02 enrichment R
